Bioassay records as filed in PubChem BioAssay.
Only some compounds are listed: those with a hit (about 21% of all), similar ones and a draw of the others.
Pf growth 96h: Primary qHTS for delayed death inhibitors of the malarial parasite plastid, 96 hour incubation. P. falciparum luciferase reporter growth, 96 h. Potency, µM (highest dose often 28.7 µM), inactives show at the highest dose activity change, negative = inhibition, hits mostly inhibitors. 320,000 compounds, 6.9% hits; also: potency is read from the fitted curve at half-maximal effect; % is scaled to controls: 0 for no effect and ±100 for the full control effect
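Cell-based qHTS: luciferase-tagged P. falciparum in erythrocytes (2% hematocrit, 0.05% parasitemia final) incubated with compounds for 96 hours, 37 C, 5% CO2; luciferase detection reagent then added and luminescence measured.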
HCV inh: qHTS Assay for Inhibitors of Hepatitis C Virus (HCV). Huh7.5.1 HCVcc-Cre infection, luciferase reporter, 44 h. 340,000 compounds, 3.4% hits. Potency, µM (titrated, usually from 41.8 µM), without a hit: top-dose activity change, negative = inhibition, usual class: inhibitors; also: potency is read from the fitted curve at half-maximal effect; % is scaled to controls: 0 for no effect and ±100 for the full control effect
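A cell-based infection assay in which seeded cells (1,000 per well) receive test compound after 4 h, are inoculated with HCVcc-Cre at approximately 0.5 moi, and are incubated 44 h before luminescence detection.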
HCMV inh: qHTS Assay for inhibitors of the human cytomegalovirus (HCMV); HFF cells, HCMV-luciferase reporter, 72 h; hits give low values; activity change, negative = inhibition, % at 57.5 µM; 410,000 compounds, 4.5% hits; in the data active = activity change below about -60%; inconclusive = no clear call, values can overlap the other calls; inactive = above about -39%; also: % is scaled to controls: 0 for no effect and ±100 for the full control effect
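Compounds were evaluated in HFFs infected with an HCMV luciferase reporter virus (MOI 1 PFU/cell). Luciferase in lysates collected 72 h post infection served as the replication measure.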
Shiga inhibitor: A qHTS for Small Molecule Inhibitors of Shiga Toxin. Vero cells, Shiga toxin protein synthesis inhibition reporter. inhibition, % at 38.7 µM. 290,000 compounds, 9.2% hits. AID 2315, 2010; in the data active = inhibition mostly above about 28%, no sharp cut-off; inactive = mostly below about 43%; also: 0% is about no effect
Pf growth 48h: Primary qHTS for delayed death inhibitors of the malarial parasite plastid, 48 hour incubation | 310,000 compounds, 5.9% hits | P. falciparum luciferase growth in erythrocytes, 48 h | Potency, µM (titrated, usually from 28.7 µM), for the others: top-dose activity change, negative = inhibition, hits mostly inhibitors | AID 504832, 2011; also: potency is read from the fitted curve at half-maximal effect; % is scaled to controls: 0 for no effect and ±100 for the full control effect
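Erythrocytes infected with P. falciparum carrying an integrated firefly luciferase reporter (2% hematocrit, 0.1% parasitemia final) were exposed to compounds in RPMI 1640 with 0.5% Albumax at 37 C, 5% CO2. Growth inhibition was scored as reduced luminescence.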
Cycloheximide cs: Cycloheximide Counterscreen for Small Molecule Inhibitors of Shiga Toxin | cell reporter, cycloheximide protein synthesis inhibition counterscreen | max response, % | 300,000 compounds, 12% hits | AID 2314, 2010; in the data active = max response mostly above about 13%, no sharp cut-off; inactive = mostly below about 14%; also: read at 38.3 µM for the half of the compounds with a filed dose; 0% is about no effect
The depositor's hits bear a star; ? = inconclusive; . = no result shown; [ ] = remark or other dose. Unless noted, calls follow the shape of the dose curve; as a rule, active = well fitted inhibition curve with a large enough effect; inconclusive = small, poorly fitted or top-dose-only effect, or another doubt; inactive = no such curve, though single readings can be large or run the other way.

SMILES | Pf growth 96h | HCV inh | HCMV inh | Shiga inhibitor | Pf growth 48h | Cycloheximide cs
COc1ccccc1/C=C(\NC(=O)c1ccc(OC)c(OC)c1)C(=O)Nc1cccc([N+](=O)[O-])c1 | 0% | -10% | -61* | -10 | -10% | 1
S=C(NCCN(C1CCCCC1)C1CCCC1)Nc1cccc(Cl)c1 | -2% | 13µM* | -85* | -12 | 2.9µM* | -6
COc1cccc(CC(=O)Nc2nc(-c3cccnc3)cs2)c1 | ? | -8% | -62* | -15 | -21% | 0
COc1cccc(C(=O)Nc2cccc(-c3cn4c(C)csc4n3)c2)c1OC | . | . | 8 | . | . | .
O=C(N1CCCCC1)C1(c2ccccc2)CCOCC1 | 12µM* | -4% | -8 | 23 | -5% | 4
Cc1ccc(CNC(=O)Nc2ccc(C)cc2)cc1 | 50% | 4% | ? | 61 | 52%[5.75 µM] | 22*
Cc1ccc(/C=C/C(=O)Nc2ccc(Cl)cc2Cl)cc1 | . | . | -16 | . | . | .
Cc1ccc(/C=N\NC(=O)c2cc([N+](=O)[O-])cc([N+](=O)[O-])c2)o1 | 24% | 0% | 35 | -12 | 42% | -1
Cc1nc(NCC2CCCO2)c2oc3ccccc3c2n1 (centres undefined) | 13% | -11% | -15 | -4 | . | -2
O=C(C1CCN(S(=O)(=O)Cc2ccccc2)CC1)N1CCN(c2ccc(F)cc2)CC1 | . | . | 6 | . | . | .
Cc1cc(C)cc(NC(=S)NC2CC3CCCC(C2)N3C2CC2)c1 (centres undefined) | 0% | ? | 2 | -3 | ? | 1
Cc1ccccc1OCC(=O)OCC(=O)Nc1ccc2c(c1)OCO2 | . | -9% | 1 | . | . | .
N#Cc1ccccc1CSc1nc(N)cc(N)n1 | -4% | 12% | -24 | -4 | -2% | -1
O=C(N/N=C/c1ccc([N+](=O)[O-])o1)c1ccncc1 | 6.6µM* | ? | -31 | 5 | 1.9µM* | 8
COc1ccc(S(=O)(=O)N(CC(=O)NCc2ccccn2)c2ccc(Cl)cc2)cc1 | 32% | 15% | -11 | -4 | 10µM* | 8
O=C1C(Cl)=CC(=Nc2ccc(O)cc2)C=C1Cl | -106% | -4% | -79* | 12 | ? | 12
COc1ccc(-c2nn3c(=O)cc(CN4CCN(S(=O)(=O)c5ccc(C)cc5)CC4)nc3s2)cc1 | . | . | -5 | . | . | .
Cc1ccc(NC(=O)NCc2cccnc2)cc1 | -6% | 13% | 32 | 22 | 32% | 19*
Cc1ccc(NC(=O)CC(=O)Nc2ccc(C)c(C)c2)cc1C | 6% | -12% | 22 | -8 | 26% | -6
Cc1ccc(OCC(=O)Nc2ccc3c(c2)OCO3)c([N+](=O)[O-])n1 | 126% | -8% | 42 | 54* | 120% | 28*
O=C(CN1C(=O)c2ccccc2S1(=O)=O)c1ccc(Cl)cc1Cl | . | 18% | -91* | . | . | .
COc1ccc(NC(=O)CSc2ccc(-c3cccs3)nn2)cc1 | . | . | 14 | . | . | .
CCC1(c2ccccc2)NC(=O)N(CC(=O)Nc2cccc(S(=O)(=O)N3CCCC3)c2)C1=O (centres undefined) | -25% | -1% | -5 | . | ? | .
CCc1cc(C(=O)N/N=C/c2c(C)[nH]c3ccccc23)cs1 | -27% | -17% | -34 | -64 | 5% | 25
CCOc1ccccc1N1CCN(C(=S)NCc2ccccc2)CC1 | -12% | 13% | -88* | -14 | ? | 2
SMILES | Pf growth 96h | HCV inh | HCMV inh | Shiga inhibitor | Pf growth 48h | Cycloheximide cs
COc1ccc(NCc2ccc([N+](=O)[O-])s2)cc1 | 5% | 4% | 27 | 31 | ? | 21*
CCN(CC(=O)NCCC1=CCCCC1)S(=O)(=O)c1ccccc1 | -9% | -17% | -26 | 3 | -10% | -1
COc1ccccc1NC(=S)NC(=O)C1CC1 | 15% | -5% | ? | -3 | 4% | -2
CCCNC(=O)N1CCN(S(C)(=O)=O)CC1 | 14% | 10% | -16 | 1 | -4% | 2
CCn1c(/C=C/c2ccc(O)cc2)nc2ccccc2c1=O | ? | ? | -22 | 9 | -1% | 10
CCN(CC)CCN1C(=O)c2oc3ccccc3c(=O)c2C1c1ccc(C)cc1 (centres undefined) | 2.6µM* | 11% | -9 | 3 | 3.3µM* | 13
COC(=O)c1c(C)[nH]c(C(=O)/C=C/c2ccccc2F)c1C | 161% | 9% | -12 | 62* | 148% | 29*
Cn1c(O)c(/C=C2\C=Nc3ccccc32)c(=O)n(C)c1=O | 45% | -6% | 87 | 10 | 0% | -4
CC(=O)Nc1ccc(OCc2cccc([N+](=O)[O-])c2)cc1 | 18% | 13% | 22 | 82* | 55% | 29*
Cc1ccc(-c2nnc(Nc3ccc(OCC(N)=O)cc3)c3ccccc23)cc1S(N)(=O)=O | 58% | 11% | -12 | 3 | 13µM* | -5
Cc1ccccc1Nc1nc(N)nc(COC(=O)c2ccc([N+](=O)[O-])o2)n1 | -24% | 5% | 93 | . | -23% | .
C=C1C[C@@]2(C)CCCC3=CC(=O)C=C[C@@]32c2ccc(OC)c(OC)c21 | . | . | -4 | . | . | .
Cc1ccc(Cl)cc1NC(=O)c1nnn(Cc2ccccc2)c1N | . | . | -8 | . | . | .
C=CCc1cccc(CNc2nc3ccccc3n2C(C)C)c1O | ? | . | -38 | 18 | 4.7µM* | -4
Cc1ccc(CNc2nc3ccccc3n2C)o1 | 25% | 12% | 91 | 51* | 65% | 54*
N#Cc1ccc(OCC(=O)Nc2nc(-c3cccnc3)cs2)cc1 | ? | ? | 29 | . | 12µM* | .
COc1ccc(NC(=O)c2cccc(NS(=O)(=O)c3ccccc3)c2)cc1 | 72% | -23% | -14 | . | 1% | -1
CC1(C)Cc2nc3sc4c(NCCO)ncnc4c3cc2CS1 | ? | ? | -11 | 26 | ? | 20*
Oc1c(Br)cc(Br)cc1CN1CCN(Cc2ccccc2)CC1 | . | 5% | 1 | -2 | 1.9µM* | 0
CC(=O)Nc1ccc(C(=O)OCc2ccccc2Cl)cc1 | -82% | -12% | -37 | 64* | 54% | 42*
Cc1cc(Br)ccc1SCC(=O)OCC(O)=C(C#N)c1nc2ccccc2[nH]1 | . | 7% | -9 | . | . | .
CC(C)c1ccc2occ(CC(=O)N(Cc3ccc(F)cc3)C3CCS(=O)(=O)C3)c2c1 (centres undefined) | . | . | -64* | . | . | .
COc1ccc(CCC(=O)NNC(=O)Nc2ccc(C(C)C)cc2)cc1 | 32% | 7% | -9 | -4 | -7% | -1
Cc1ccc2nc(N(CCN(C)C)C(=O)c3ccc4c(c3)OCCO4)sc2c1 | -17% | -28% | 14 | 64 | 15% | 35*
O=C(NCC(c1cccs1)N1CCOCC1)c1ccc(Cl)nc1 (centres undefined) | 19% | 8% | -27 | . | 14% | .
